Assay outcomes: PubChem BioAssay, National Center for Advancing Translational Sciences (NCATS)
Luciferase inh – inhibitors of firefly (Photinus pyralis) luciferase; AID 1347043; actives 2.5% (n = 76,000); purified P. pyralis luciferase, luminescence, biochemical; P08659; Potency, µM (highest dose often 115 µM), most hits filed as inhibitors; also: nearly all actives have a fitted effect of over 65% in size
Target sequence (P08659 whole entry, looked up): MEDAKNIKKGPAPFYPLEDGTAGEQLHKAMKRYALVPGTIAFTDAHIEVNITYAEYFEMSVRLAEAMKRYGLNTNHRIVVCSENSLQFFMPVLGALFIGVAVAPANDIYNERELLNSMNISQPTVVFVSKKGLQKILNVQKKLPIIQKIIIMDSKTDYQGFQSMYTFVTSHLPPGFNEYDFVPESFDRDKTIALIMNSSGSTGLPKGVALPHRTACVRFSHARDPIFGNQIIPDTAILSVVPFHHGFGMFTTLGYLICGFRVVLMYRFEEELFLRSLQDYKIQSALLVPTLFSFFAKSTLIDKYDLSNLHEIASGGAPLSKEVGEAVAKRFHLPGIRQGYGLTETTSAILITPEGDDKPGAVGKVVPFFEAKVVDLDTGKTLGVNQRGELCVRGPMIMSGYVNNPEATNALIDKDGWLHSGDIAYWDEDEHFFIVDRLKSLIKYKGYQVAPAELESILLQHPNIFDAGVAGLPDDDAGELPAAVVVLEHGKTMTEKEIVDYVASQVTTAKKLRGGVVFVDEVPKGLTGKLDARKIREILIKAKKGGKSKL
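Purified P. pyralis luciferase (10nM final) in 50mM Tris acetate pH 7.5, 10mM Mg acetate, 0.01% Tween-20, 0.05% BSA with 10uM D-luciferin and 10uM ATP. Compounds titrated qHTS. Luminescence imaged on CCD.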
NIH3T3 tox – NIH 3T3 cell cytotoxicity. actives 4.3% (n = 94,000). NIH 3T3 viability, CellTiter-Glo ATP luminescence, 48-72 h. AID 1345082. Potency, µM (top dose mostly 96.7 µM), inactives show at the highest dose activity change, negative = cytotoxicity, usual class: inhibitors; also: nearly all actives have a fitted effect of over 55% in size
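Mouse fibroblast NIH 3T3 cells, 400 per well, received compound via pintool and were incubated for 48 or 72 hr prior to CellTiter-Glo ATP luminescence measurement.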
HEK293 tox – cytotoxic compounds in HEK 293 cells. HEK 293 viability, ATP luminescence (CellTiter-Glo), 48-72 h. Potency, µM (top dose mostly 115 µM), inactives show at the top dose activity change, negative = cytotoxicity, usual class: inhibitors. actives 6.6% (n = 94,000). AID 1345083; also: nearly all actives have a fitted effect of over 60% in size
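Luminescence from cellular ATP, measured with CellTiter-Glo, indicates HEK 293 viability. Cells plated at 250 cells/well are treated with compound for 48 or 72 hr at 37 degree Celsius before reagent addition.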
NPR1 antag – blocks ANP-stimulated signaling of human Npr1 receptor. AID 1347048. P16066. actives 1.6% (n = 76,000). Potency, µM (doses to about 46.3 µM), without a hit: at the highest dose activity change, negative = inhibition, usual class: inhibitors. HEK293 hNpr1 GloSensor cGMP, ANP-stimulated luminescence; calls by dose curve; also: nearly all actives have a fitted effect of over 60% in size
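Compound pre-incubated 30 min at room temperature on GloSensor-loaded HEK293 cells stably carrying hNpr1 and the pGS-40F cGMP biosensor. Stimulation uses hNppA at 0.1 nM final; luminescence is taken at baseline and 20 min post-agonist.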
GPT2 inh – inhibitors of human GPT2 alanine aminotransferase. Q8TD30. Recombinant GPT2, coupled pyruvate oxidase/HRP Amplex Red fluorescence. Potency, µM (series often up to 57.7 µM), inactives show top-dose activity change, negative = inhibition, most hits filed as inhibitors. actives 0.25% (n = 100,000). AID 1671188; also: nearly all actives have a fitted effect of over 60% in size
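GPT2 10ng/uL, a-KG 250uM, L-Ala 2mM, HEPES pH7.5 + 0.0001% Tween; 30 min RT. Then Amplex mix (PO/HRP/ThPP), 30 min RT dark, fluorescence. AOA 50uM used as positive control.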
An asterisk follows results filed as active; i = inactive; ? = inconclusive; · = no result given; [ ] = dose if it differs, or a comment. Most compounds without a hit are left out; they make up all but 10% or so of the library. Unless noted, calls follow the shape of the dose curve; as a rule, active = well fitted curve in the direction sought with a large enough effect; inconclusive = small, poorly fitted or top-dose-only effect, or another doubt; inactive = no such curve, though single readings can be large; an effect the other way counts as inactive or inconclusive. % is scaled to controls: 0 for no effect and ±100 for the full control effect; potency is read from the fitted curve at half-maximal effect.

SMILES	Luciferase inh	NIH3T3 tox	HEK293 tox	NPR1 antag	GPT2 inh
Cc1nc(N2CCC(NC(=O)c3nn(C)c4ccccc34)CC2)cc(C(F)(F)F)n1	i	?	45µM*	?	0%
CN(CC1CCOC1)C(=O)Nc1ccccc1C(F)(F)F (configuration not stated)	i	i	-6%	2%	i
Cc1[nH]cnc1CN1CCNc2cc(-c3ccccc3)ncc2C1	?	?	?	-5%[70.6 µM]	i
CC1(C)[C@H](Cc2cc(CN3CCCCC3)on2)C[C@@H]1N	i	?	?	1%[70.6 µM]	i
CC(C)(C)CN1C[C@@H](C(=O)O)C[C@H](C(=O)NCc2cccnc2)C1	i	-15%	-7%	6%	-5%[11.5 µM]
O=C1[C@@H]2C[C@@H](CN2C(=O)c2cncnc2)Oc2ccccc2N1Cc1ccccc1	i	-13%[138 µM]	-6%[172 µM]	2%[70.6 µM]	-8%[88.5 µM]
O=C(CN1C(=O)NC2(CCOCC2)C1=O)NC1CCCC1	i	i	13%	4%	i
CC1=C[C@@H](CNC(=O)c2cnccn2)[C@H](C(C)C)C[C@H]1Cc1nc2ccc(F)cc2[nH]1	i	112µM*	71µM*	?	i
Cc1ccc(NC(=O)N2CCC[C@H]2c2nc(-c3ccc(F)cc3)n[nH]2)cc1C	·	28µM*	?	·	i
CN(C)CCNc1cc(-c2ccc3ccccc3n2)c2cc[nH]c2n1	i	?	40µM*	-2%	4%[11.5 µM]
O=C(C1CCC1)N1CCCC(n2cc(-c3nc(-c4ccccc4)no3)nn2)C1 (configuration not stated)	40µM*	?	?	?	i
CN1CCCN(S(=O)(=O)c2cccc(Br)c2)c2ccccc21	i	?	40µM*	-23%	-16%
COc1ccc(S(=O)(=O)Nc2ccc(C)n(CC(=O)N(C)C)c2=O)cc1	i	5%	15%	2%	i
COC1CCCN(c2cc(-c3ccc(Cl)cc3)nc3c(C)noc23)C1 (configuration not stated)	i	?	56µM*	1%[70.6 µM]	-12%[88.5 µM]
O=C(Nc1ccccc1)O[C@@H]1CO[C@H]2[C@@H]1OC[C@@H]2n1nnnc1-c1ccc2c(c1)OCCO2	45µM*	-26%	-13%	-13%	i
N#Cc1cccc(NC(=O)N[C@H]2[C@H](O)[C@@H](Sc3ccccc3)[C@@H]3OC[C@H]2O3)c1	i	-27%[174 µM]	?	4%[70.6 µM]	-1%[88.5 µM]
Cc1ccc(CC(=O)N2CCC(c3n[nH]c(=O)n3-c3ccc(C)cc3)CC2)cc1	i	?	4%	-7%	i
O=C(Nc1ccccc1F)N1CC(Oc2ccc(-c3noc(-c4ccccc4)n3)cc2)C1	?	-16%	?	10µM*	i
O=C(C1CCCN1C(=O)C1CCCC1)N1CCCC(c2nc3ncccc3[nH]2)C1 (configuration not stated)	·	-12%	1%	·	i
CCNC(=O)NC[C@@H]1C=C(C)[C@H](CC(=O)NCc2ccc(F)cc2)C[C@H]1C(C)C	i	?	?	-2%[70.6 µM]	-5%[88.5 µM]
CNC(=O)C1CCCN1Cc1ccc(-c2cncnc2)cc1 (configuration not stated)	·	-9%[138 µM]	-13%[172 µM]	·	i
CN(C(=O)c1ccccc1)C1CCCc2ccccc21 (configuration not stated)	i	?	?	0%[70.6 µM]	i
CN(C)C(=O)c1ccc(OC2CCN(C(=O)c3ccc(Cl)cc3)CC2)nc1	i	40µM*	?	-17%	i
Cc1cc(Cl)ccc1C(=O)N1Cc2cnn(Cc3ccc(F)cc3)c2C1	i	?	45µM*	?	0%
Cc1ccc(NC(=O)N[C@H]2C[C@@](O)(C(=O)N[C@H](C)C(N)=O)C[C@@H](O)[C@@H]2O)cc1	i	-1%[174 µM]	i	1%[70.6 µM]	i
SMILES	Luciferase inh	NIH3T3 tox	HEK293 tox	NPR1 antag	GPT2 inh
Cn1ccc2c(C(=O)NCc3cccnc3)nc(-c3ccc(F)cc3)cc21	i	?	100µM*	-24%[70.6 µM]	-8%[88.5 µM]
CC1(c2ccccc2)N(Cc2ccccc2)C(=O)OC12CCN(C(=O)COc1ccccc1)CC2 (configuration not stated)	i	28µM*	?	2%	-14%
O=C(NCC(=O)N1CCC(Cc2ccccc2)CC1)c1ccc(-c2cnc3ccccc3c2)cc1	·	?	10µM*	·	-5%
Cn1cnc2cc(-c3cccc(C(F)(F)F)c3)cc(C(=O)NCc3cccnc3)c21	i	?	100µM*	-6%[70.6 µM]	0%[88.5 µM]
COc1ccc(OCC2CN(Cc3ccccc3)[S+](=O)([O-])c3cccnc3O2)cc1 (configuration not stated)	·	?	?	·	1%[27.3 µM]
Cc1cccc(-c2cnc3n[nH]c(-c4ccccc4)c3n2)c1	i	?	71µM*	-12%[70.6 µM]	-7%[88.5 µM]
CC1(O)CCCN(c2ccc(-c3nc(CCCc4ccccc4)no3)cn2)C1 (configuration not stated)	35µM*	?	32µM*	?	-9%
COc1cccc(C(=O)N2CCC(c3n[nH]c(=O)n3-c3ccc(C)cc3)CC2)c1	i	35µM*	-6%	3%	i
O=C1CN(Cc2ccc(-c3ccsc3)cc2)CCN1c1cc(Cl)ncn1	i	?	35µM*	?	0%
O=C(NCc1ccc(Cl)cc1)c1noc(-c2ccc(F)cc2)n1	i	-18%	?	1%	i
c1ccc(-c2cc3c(cn2)NCCN(Cc2ccsc2)C3)cc1	?	?	?	0%[70.6 µM]	-8%[88.5 µM]
COCCNC(=O)C1CCCN(c2nc3ncccc3o2)C1 (configuration not stated)	i	-10%[138 µM]	0%[172 µM]	2%[70.6 µM]	-10%[88.5 µM]
O=C(c1cc(F)cc(F)c1)N1C[C@@H](CO)[C@H](c2ccncc2)C1	i	-12%	0%	-10%	4%
O=C(C[C@H]1NC(=O)c2ccccc2NC1=O)Nc1cccc(C(F)(F)F)c1	i	?	45µM*	0%	3%
Cn1cnc(C(=O)N2CCC(Cc3ccc(C(=O)N4CCOCC4)cc3)CC2)c1	i	-15%	3%	3%	i
CNC(=O)CCn1ncc2cc(OCc3ccccc3-c3ccccc3OC)ccc21	40µM*	89µM*	?	-15%[70.6 µM]	-28%[88.5 µM]
CN1Cc2cccn2CC1CNC(=O)c1ccnn1C (configuration not stated)	i	-7%	4%	1%	i
COc1ccccc1-c1ccc2c(n1)CN(Cc1csc(C)n1)C(=O)CO2	i	45µM*	-11%[172 µM]	-2%[70.6 µM]	i
